Experimental data reported in the supplement of paper PMC11732987, “Enantioselective OTUD7B fragment discovery through chemoproteomics screening and high-throughput optimisation” (Communications Chemistry, 2025).
Unmarked numbers belong to inactive results.

What was measured:
Assay in all cases: log2 ratio of Biotin-Ahx-Ub-VS probe labelling (fragment/DMSO); higher = less target engagement (more negative = stronger competition), active = hit call of the paper (q ≤ 0.05, log2 ratio ≤ -1)
Conditions in all cases: compound concentration: 200 uM; treatment time: 3 h
[1] = biological target: T1, USP42 (UniProt Q9H9J4)
T1 sequence (whole entry): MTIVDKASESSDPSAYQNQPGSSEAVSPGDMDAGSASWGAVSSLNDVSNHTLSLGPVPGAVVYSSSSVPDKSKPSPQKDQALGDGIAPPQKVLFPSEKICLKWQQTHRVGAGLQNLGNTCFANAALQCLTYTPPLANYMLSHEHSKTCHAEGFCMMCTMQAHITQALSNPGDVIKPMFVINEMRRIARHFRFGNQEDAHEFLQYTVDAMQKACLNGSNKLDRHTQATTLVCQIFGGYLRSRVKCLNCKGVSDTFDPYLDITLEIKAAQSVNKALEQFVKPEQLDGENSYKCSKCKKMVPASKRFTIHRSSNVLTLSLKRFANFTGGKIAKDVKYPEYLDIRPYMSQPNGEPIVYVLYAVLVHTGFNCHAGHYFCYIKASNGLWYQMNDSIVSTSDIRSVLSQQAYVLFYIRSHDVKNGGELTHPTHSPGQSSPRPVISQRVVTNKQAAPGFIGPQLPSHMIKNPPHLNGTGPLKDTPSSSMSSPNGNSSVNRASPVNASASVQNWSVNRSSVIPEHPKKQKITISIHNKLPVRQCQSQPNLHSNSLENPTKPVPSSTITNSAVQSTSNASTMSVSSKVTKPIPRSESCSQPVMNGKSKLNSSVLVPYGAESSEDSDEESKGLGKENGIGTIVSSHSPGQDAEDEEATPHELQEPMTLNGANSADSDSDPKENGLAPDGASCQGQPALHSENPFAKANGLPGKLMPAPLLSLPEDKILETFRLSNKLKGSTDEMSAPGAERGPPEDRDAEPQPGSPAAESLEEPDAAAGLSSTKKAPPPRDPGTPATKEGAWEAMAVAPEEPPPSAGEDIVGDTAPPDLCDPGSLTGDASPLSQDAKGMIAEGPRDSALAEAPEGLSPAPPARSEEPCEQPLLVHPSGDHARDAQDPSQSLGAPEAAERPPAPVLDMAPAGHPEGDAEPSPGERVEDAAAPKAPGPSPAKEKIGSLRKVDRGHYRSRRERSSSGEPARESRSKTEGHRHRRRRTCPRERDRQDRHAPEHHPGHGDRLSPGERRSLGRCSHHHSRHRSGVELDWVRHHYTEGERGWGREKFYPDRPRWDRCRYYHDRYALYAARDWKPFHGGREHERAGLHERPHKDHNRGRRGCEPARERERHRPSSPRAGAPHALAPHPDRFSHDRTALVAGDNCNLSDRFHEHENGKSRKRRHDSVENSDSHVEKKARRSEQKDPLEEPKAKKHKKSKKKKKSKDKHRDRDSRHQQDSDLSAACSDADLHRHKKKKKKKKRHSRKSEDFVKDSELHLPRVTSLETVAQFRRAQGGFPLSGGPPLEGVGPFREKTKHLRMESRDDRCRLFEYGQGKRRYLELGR
Method in brief: (§1)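 HEK293T lysate (495 µg per sample, in Tris/CHAPS/IGEPAL buffer with protease inhibitors) was treated in triplicate with fragment at 200 µM or with DMSO for 3 h. It was then treated with Biotin-Ahx-Ub-VS (0.5 µM final) for 1 h. Labelled DUBs were NeutrAvidin-enriched, digested with LysC and trypsin, and run by diaPASEF LC-MS/MS. Spectronaut label-free quantities were global-median-normalised. Values are average log2 ratios fragment/DMSO by unpaired t-test, using proteins with ≥2 unique peptides.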

[2] = biological target: USP46 (UniProt P62068)
Method in brief: as §1

[3] = biological target: T2, USP47 (UniProt Q96K76)
T2 sequence (whole entry): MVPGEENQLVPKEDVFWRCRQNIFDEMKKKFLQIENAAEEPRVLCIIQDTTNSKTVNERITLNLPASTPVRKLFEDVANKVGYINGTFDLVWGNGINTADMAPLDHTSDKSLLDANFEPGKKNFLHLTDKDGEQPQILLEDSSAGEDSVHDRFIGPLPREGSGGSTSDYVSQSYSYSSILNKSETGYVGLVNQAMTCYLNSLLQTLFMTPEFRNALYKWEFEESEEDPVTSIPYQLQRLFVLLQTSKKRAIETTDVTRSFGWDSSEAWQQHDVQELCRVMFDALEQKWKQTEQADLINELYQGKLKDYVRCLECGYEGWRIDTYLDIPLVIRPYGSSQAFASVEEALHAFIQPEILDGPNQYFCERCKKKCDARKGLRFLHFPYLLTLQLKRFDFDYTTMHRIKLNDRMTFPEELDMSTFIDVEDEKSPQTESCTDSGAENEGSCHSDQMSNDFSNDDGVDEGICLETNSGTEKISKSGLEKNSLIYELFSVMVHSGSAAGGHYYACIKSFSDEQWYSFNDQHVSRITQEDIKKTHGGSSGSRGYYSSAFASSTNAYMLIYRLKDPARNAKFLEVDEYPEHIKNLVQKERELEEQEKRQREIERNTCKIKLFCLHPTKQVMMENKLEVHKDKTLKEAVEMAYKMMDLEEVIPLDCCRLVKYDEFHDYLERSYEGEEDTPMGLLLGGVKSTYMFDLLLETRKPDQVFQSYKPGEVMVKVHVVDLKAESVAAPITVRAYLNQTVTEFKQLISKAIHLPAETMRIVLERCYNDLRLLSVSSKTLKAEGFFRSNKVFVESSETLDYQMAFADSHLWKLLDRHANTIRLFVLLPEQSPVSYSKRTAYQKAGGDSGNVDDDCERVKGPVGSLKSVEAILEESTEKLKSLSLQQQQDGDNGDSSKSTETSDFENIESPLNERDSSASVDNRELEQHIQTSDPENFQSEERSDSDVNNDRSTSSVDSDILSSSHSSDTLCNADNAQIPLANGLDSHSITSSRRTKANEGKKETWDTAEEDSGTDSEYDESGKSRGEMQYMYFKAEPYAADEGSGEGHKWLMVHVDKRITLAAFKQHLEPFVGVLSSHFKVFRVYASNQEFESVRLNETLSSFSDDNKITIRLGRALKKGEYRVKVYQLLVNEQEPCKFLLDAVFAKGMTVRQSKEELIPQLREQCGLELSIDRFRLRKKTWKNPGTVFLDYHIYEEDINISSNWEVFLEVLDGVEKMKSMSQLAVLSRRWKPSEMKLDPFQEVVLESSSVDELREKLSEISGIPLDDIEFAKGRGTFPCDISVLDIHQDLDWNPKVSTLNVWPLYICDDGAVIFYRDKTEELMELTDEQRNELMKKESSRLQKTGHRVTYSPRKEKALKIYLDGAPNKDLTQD
Method in brief: as §1

[4] = biological target: T3, USP48 (UniProt Q86UV5)
T3 sequence (whole entry): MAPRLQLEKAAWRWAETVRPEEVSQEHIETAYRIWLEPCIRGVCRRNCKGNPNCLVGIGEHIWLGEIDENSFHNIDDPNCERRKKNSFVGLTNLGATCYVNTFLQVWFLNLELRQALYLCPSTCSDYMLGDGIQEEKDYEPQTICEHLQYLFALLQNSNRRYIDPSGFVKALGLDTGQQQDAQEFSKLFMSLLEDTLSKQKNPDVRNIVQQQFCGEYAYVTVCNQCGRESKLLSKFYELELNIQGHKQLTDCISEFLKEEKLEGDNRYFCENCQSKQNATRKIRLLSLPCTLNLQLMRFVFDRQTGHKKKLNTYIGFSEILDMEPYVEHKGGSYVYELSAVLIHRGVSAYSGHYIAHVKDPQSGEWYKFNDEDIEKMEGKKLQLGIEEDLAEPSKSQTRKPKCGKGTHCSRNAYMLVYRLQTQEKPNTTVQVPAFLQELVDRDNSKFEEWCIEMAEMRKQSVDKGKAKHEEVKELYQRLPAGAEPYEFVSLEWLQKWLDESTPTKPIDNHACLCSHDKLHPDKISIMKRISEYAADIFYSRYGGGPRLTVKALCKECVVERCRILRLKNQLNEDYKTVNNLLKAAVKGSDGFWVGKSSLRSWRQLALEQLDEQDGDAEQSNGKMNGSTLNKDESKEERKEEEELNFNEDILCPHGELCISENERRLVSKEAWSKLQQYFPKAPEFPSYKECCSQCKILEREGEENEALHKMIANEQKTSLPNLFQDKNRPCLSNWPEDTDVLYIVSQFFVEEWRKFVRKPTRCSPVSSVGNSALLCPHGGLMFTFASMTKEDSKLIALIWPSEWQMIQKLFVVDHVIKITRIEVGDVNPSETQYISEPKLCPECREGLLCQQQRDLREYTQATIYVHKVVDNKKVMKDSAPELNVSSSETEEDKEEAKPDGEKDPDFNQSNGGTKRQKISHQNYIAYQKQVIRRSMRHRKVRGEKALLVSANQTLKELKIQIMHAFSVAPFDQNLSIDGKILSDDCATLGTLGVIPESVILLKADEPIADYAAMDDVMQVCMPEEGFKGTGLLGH
Method in brief: as §1

[5] = biological target: T4, USP5 (UniProt P45974)
T4 sequence (whole entry): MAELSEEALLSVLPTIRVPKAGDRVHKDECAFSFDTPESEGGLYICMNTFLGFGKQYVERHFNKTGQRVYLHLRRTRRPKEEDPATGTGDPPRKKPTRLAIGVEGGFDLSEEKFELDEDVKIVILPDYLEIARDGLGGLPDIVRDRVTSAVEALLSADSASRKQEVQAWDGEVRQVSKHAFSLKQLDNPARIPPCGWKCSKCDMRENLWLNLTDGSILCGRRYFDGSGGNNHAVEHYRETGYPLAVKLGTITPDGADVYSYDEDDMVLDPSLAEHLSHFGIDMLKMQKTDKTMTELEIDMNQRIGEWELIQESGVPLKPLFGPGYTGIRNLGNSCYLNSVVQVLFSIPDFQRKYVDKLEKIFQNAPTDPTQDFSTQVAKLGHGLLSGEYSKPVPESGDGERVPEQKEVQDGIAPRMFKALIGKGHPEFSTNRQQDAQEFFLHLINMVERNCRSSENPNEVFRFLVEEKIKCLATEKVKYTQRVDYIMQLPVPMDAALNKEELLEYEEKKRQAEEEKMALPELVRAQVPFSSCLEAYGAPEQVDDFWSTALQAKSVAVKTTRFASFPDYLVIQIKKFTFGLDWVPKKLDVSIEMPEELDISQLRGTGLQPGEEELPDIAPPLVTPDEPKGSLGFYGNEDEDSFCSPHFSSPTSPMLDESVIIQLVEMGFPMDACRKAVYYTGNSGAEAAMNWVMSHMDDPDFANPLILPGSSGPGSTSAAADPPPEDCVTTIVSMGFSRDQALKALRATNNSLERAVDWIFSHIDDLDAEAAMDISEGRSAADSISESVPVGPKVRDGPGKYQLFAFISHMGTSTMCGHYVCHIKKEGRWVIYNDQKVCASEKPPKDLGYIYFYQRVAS
Method in brief: as §1

[6] = biological target: USP54 (UniProt Q70EL1)
Method in brief: as §1

[7] = biological target: USP7 (UniProt Q93009)
Method in brief: as §1

[8] = biological target: T5, USP8 (UniProt P40818)
T5 sequence (whole entry): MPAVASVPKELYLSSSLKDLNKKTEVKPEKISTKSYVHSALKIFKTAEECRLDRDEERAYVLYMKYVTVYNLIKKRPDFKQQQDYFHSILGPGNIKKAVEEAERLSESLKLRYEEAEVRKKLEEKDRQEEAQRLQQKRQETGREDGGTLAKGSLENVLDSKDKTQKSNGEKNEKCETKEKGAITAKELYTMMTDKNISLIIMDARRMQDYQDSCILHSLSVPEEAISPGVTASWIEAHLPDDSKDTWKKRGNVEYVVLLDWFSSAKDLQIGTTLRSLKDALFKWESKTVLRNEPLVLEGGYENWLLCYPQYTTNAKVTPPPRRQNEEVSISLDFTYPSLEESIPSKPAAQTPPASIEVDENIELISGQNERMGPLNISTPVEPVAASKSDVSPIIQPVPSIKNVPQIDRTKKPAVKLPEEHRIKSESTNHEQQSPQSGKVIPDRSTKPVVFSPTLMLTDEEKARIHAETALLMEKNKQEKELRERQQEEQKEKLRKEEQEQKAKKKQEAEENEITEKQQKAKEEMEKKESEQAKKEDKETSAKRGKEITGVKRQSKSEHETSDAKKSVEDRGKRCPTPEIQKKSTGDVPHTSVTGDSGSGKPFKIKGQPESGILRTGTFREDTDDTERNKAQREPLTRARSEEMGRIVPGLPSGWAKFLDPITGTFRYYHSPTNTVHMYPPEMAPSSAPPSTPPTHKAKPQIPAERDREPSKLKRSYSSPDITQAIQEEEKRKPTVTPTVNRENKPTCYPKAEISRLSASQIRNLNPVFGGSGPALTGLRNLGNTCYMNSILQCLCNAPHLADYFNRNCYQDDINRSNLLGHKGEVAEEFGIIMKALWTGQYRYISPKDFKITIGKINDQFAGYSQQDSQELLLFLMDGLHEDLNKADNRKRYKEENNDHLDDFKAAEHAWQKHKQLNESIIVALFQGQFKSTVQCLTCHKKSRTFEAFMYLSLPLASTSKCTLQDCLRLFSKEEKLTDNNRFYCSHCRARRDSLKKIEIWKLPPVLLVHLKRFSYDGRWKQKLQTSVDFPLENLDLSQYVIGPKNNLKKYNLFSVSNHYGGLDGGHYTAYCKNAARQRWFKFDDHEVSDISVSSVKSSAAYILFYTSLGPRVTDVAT
Method in brief: as §1

USP46, sequence (P62068 whole entry): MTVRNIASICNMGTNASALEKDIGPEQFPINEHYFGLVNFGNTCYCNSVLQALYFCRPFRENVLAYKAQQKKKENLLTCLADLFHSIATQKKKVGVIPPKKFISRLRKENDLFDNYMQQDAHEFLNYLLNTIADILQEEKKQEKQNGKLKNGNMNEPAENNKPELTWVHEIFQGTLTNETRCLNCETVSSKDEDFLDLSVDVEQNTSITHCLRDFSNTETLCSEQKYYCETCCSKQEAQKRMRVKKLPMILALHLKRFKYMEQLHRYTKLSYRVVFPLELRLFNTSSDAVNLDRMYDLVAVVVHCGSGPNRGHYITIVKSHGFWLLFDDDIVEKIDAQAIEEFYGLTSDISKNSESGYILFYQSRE
USP54, sequence (Q70EL1 whole entry): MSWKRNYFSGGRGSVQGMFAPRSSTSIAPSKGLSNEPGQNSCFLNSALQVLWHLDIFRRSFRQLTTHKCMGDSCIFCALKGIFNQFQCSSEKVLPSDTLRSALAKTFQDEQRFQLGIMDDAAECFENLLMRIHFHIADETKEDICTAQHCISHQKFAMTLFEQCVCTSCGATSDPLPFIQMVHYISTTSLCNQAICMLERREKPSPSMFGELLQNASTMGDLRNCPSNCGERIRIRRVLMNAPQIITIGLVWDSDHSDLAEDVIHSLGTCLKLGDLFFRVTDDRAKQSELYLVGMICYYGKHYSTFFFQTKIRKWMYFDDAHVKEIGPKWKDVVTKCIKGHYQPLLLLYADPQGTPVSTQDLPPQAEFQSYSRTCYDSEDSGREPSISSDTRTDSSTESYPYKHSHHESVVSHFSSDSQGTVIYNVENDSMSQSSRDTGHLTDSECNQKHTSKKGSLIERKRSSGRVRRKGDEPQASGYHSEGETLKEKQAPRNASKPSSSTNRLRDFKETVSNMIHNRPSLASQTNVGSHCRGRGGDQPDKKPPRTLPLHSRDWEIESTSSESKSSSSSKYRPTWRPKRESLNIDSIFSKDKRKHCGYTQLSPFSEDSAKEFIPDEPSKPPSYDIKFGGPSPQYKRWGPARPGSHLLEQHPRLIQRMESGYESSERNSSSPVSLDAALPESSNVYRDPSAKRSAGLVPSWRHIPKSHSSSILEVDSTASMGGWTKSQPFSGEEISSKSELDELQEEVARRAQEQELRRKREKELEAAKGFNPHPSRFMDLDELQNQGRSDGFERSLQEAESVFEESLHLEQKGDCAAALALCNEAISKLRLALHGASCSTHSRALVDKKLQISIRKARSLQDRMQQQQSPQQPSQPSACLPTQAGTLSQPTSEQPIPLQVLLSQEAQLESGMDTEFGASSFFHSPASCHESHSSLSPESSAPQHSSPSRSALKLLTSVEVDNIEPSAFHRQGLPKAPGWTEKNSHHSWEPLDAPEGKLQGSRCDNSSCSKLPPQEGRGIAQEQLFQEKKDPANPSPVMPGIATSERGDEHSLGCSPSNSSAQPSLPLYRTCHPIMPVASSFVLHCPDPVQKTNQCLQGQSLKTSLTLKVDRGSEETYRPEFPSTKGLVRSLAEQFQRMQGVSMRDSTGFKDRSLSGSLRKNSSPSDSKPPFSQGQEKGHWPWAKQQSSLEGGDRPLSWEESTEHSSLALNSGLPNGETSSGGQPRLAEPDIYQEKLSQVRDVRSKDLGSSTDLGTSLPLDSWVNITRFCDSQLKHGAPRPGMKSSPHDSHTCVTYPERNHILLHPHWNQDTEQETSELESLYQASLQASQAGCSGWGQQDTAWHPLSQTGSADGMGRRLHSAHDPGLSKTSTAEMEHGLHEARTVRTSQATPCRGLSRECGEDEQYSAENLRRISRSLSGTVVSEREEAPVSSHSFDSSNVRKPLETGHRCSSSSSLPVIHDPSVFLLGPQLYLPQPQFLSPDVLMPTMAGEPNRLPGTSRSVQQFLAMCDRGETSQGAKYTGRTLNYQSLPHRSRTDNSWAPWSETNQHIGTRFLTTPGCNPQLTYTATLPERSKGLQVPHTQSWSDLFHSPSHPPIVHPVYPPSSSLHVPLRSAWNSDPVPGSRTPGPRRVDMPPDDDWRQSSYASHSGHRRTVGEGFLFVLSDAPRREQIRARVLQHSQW
USP7, sequence (Q93009 whole entry, looked up): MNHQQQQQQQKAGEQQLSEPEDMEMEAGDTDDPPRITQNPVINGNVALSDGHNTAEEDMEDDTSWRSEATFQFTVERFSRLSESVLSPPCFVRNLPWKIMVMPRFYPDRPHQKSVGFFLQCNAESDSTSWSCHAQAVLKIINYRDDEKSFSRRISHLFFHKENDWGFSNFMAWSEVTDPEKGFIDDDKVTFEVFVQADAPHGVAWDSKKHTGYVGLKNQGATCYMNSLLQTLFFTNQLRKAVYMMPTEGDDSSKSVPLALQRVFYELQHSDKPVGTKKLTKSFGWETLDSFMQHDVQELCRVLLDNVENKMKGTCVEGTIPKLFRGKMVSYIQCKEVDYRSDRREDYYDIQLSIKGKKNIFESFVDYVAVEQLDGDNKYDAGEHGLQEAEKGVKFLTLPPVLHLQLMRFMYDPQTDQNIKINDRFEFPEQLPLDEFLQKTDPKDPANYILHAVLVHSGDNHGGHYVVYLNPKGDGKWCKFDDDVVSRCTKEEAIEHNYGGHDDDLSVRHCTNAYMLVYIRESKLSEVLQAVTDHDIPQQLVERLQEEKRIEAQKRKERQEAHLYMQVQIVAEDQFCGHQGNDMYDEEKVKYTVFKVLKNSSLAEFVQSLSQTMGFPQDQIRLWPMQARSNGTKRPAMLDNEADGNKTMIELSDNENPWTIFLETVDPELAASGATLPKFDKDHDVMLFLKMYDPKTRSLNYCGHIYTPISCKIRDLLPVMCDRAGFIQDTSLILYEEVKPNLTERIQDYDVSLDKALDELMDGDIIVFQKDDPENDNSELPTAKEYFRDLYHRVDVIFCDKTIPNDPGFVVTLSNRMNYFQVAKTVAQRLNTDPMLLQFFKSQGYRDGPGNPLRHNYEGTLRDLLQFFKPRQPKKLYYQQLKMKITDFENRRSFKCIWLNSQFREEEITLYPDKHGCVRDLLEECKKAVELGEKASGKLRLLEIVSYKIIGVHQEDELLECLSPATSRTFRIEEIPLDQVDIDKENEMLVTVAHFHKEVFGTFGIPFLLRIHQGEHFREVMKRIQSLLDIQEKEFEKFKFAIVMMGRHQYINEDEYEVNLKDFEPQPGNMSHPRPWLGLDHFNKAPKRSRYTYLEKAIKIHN

O=C(CCl)N1CCC(c2noc3cc(F)ccc23)CC1
log2 ratio of Biotin-Ahx-Ub-VS probe labelling [1]: 0.542 | log2 ratio of Biotin-Ahx-Ub-VS probe labelling [2]: -0.343 | log2 ratio of Biotin-Ahx-Ub-VS probe labelling [3]: -0.18 | log2 ratio of Biotin-Ahx-Ub-VS probe labelling [4]: -0.806 | log2 ratio of Biotin-Ahx-Ub-VS probe labelling [5]: 0.182 | log2 ratio of Biotin-Ahx-Ub-VS probe labelling [6]: 0.351 | log2 ratio of Biotin-Ahx-Ub-VS probe labelling [7]: -1.81 (active) | log2 ratio of Biotin-Ahx-Ub-VS probe labelling [8]: -0.0714
